Screening results from PubChem.
In the library only some 7.7% were active in any assay of this set; here they are far more common.
Sm TGR block: blocks Schistosoma mansoni thioredoxin glutathione reductase | Q962Y6 | Potency, µM (top dose mostly 114 µM), inactives show top-dose activity change, negative = inhibition, hits mostly inhibitors | actives 3% (n = 360,000) | purified TGR, DTNB reduction, TNB absorbance 405 nm; further: potency means the concentration at half of the fitted maximal effect; nearly all actives have a fitted effect of over 60% in size
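Kinetic colorimetric format: TGR-catalysed, NADPH-driven DTNB reduction monitored via TNB absorbance. Enzyme dispensed at 20 nM; compound exposure 15 min at room temperature before reaction start.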
FMDV inh: blocks foot and mouth disease virus | FMDV antiviral cell-based qHTS | Potency, µM (highest dose often 57.9 µM), without a hit: at the highest dose activity change, negative = inhibition, usual class: inhibitors | actives 1.2% (n = 410,000) | AID 1159524; calls by dose curve; tested in HEK293T cells; further: read-out not given here; potency means the concentration at half of the fitted maximal effect; nearly all actives have a fitted effect of over 45% in size
HCMV antiviral: human cytomegalovirus inhibition; HFF cells, HCMV-luciferase reporter, 72 h; stronger effect = lower value; activity change, negative = inhibition, % at 57.5 µM; actives 4.5% (n = 410,000); in the data active means activity change below about -60%; inconclusive means no clear call, values can overlap the other calls; inactive means above about -39%
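Cell-based, HFFs, 1000 cells/well, 16 h 37C; cpds in DMSO + HCMV-luc, MOI 1 PFU/cell; 72 h 37C; OneGlo luminescence after 5 min RT; norm. to buffer vs Salinomycin 10uM.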
TbPYK inhibitor: blocks Trypanosoma brucei pyruvate kinase | Q57TT1 | TbPYK enzyme, Kinase-Glo Plus ATP luminescence, 45 min | Potency, µM (titrated, usually from 76.8 µM), inactives show top-dose activity, negative = inhibition, actives largely listed as inhibitors | actives 0.12% (n = 410,000); further: potency means the concentration at half of the fitted maximal effect; nearly all actives have a fitted effect of over 50% in size
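Assay buffer: 50 mM TEA pH 7.2, 100 mM KCl, 10 mM MgCl2, 0.05% BSA, 0.01% Tween-20. Pyruvate kinase from T. brucei plus substrate met compound, then ADP (130 uM final). Luminescence was read post 45 min RT.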
RE007 growth inh: less growth of the S. pombe RE007 Vpr strain. Potency, µM (highest dose often 92.2 µM), for the others: at the top dose activity change, negative = less growth, usual class: inhibitors. S. pombe RE007 Vpr strain, BacTiter-Glo ATP luminescence, 24 h. actives 0.21% (n = 360,000); active means well fitted falling curve with a large enough effect; inconclusive means small, poorly fitted or top-dose-only effect; inactive means no such curve, though single readings can be large or run the other way; further: potency means the concentration at half of the fitted maximal effect; nearly all actives have a fitted effect of over 50% in size
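Fission yeast strain RE007, carrying one chromosomally integrated HIV-1 vpr copy, was seeded at OD 0.01 in PMG+AL medium with 23 nL pinned compound. After 24 h at 30 °C and 99% humidity, viability was read by BacTiter-Glo luminescence.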
FBPA Giardia inh: inhibitors of Giardia lamblia fructose-1,6-bisphosphate aldolase; actives 0.71% (n = 290,000); AID 2451; purified Giardia FBPA; Potency, µM (highest dose often 59.6 µM), for the others: at the highest dose activity, negative = inhibition, hits mostly inhibitors; further: potency means the concentration at half of the fitted maximal effect; nearly all actives have a fitted effect of over 55% in size
Target sequence (A8B2U2 whole entry, looked up): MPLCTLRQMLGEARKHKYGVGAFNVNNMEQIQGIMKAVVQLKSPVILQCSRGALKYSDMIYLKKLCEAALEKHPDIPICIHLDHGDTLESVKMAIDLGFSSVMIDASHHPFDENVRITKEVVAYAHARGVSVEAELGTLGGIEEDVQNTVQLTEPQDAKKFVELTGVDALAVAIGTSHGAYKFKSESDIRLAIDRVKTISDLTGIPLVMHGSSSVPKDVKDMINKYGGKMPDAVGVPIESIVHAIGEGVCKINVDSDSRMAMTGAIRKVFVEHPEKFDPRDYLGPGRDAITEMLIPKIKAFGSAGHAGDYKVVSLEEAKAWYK
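40 nM FBPA preincubated 10 min at RT with compound (up to 57.5 uM final), then substrate plus GAPDH/TPI/NAD/arsenate coupling and diaphorase/resazurin added. Fluorescence read after 20 min at RT, 525/598 nm.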
Active calls of the source: *; ? = inconclusive; nt = no result given; [ ] = dose if it differs, or a comment. Unless noted, the call rests on the fitted dose curve; in most records, active means well fitted curve in the direction sought with a large enough effect; inconclusive means small, poorly fitted or top-dose-only effect, or another doubt; inactive means no such curve, though single readings can be large; an effect the other way counts as inactive or inconclusive. On the % scale 0 is the no-effect control and ±100 the full control effect.

SMILES | Sm TGR block | FMDV inh | HCMV antiviral | TbPYK inhibitor | RE007 growth inh | FBPA Giardia inh
COc1cccc(CNC(=O)C2CCCN(c3nn4cc(-c5ccc(C)cc5)nc4s3)C2)c1 (stereo not given) | 6% | -5% | ? | 1%[15.4 µM] | nt | nt
CC(=O)c1c(C)oc2c(Br)cc(NS(=O)(=O)c3ccc(Br)cc3)cc12 | 5.6µM* | 1% | 12 | 4% | nt | nt
CC(C)CNc1cccc2c1S(=O)(=O)N(Cc1cccc(F)c1)[C@@H](C)[C@H](c1ccccc1)O2 | nt | nt | -24 | nt | nt | nt
CCC(=O)c1cn(CC(=O)Nc2cccc(C)c2C)c2ccccc12 | 2% | -18% | 4 | 2% | -10% | 12%
CC(=N)C1=C(O)CC(c2ccccc2)CC1=O (stereo not given) | 7% | 2% | -99* | 7% | 7% | 20%
CCOC(=O)c1c(-c2ccc(OC)cc2)csc1NC(=O)CSc1ncnc2sccc12 | 3% | ? | -71* | 6% | -12% | -2%
COC(=O)C1=COC(O[C@H]2OC(CO)[C@H](O)C(O)C2O)[C@H]2C1C(=O)C[C@@H]2C (stereo not given in full) | nt | -11% | nt | nt | nt | -8%
Cc1ncc(CO)c2c1Oc1nc(-c3ccccc3Cl)nc(SCc3ccccc3F)c1C2 | 2% | ? | -6 | -3% | nt | nt
COc1cccc(NC(=O)N[C@H]2CC[C@@]34CCCN3C(=O)CCC[C@H]4C2Cc2ccccc2)c1 (stereo not given in full) | nt | nt | -4 | nt | nt | nt
CC1CN(C(=O)Nc2ccc(C(=O)NCCc3ccc(Cl)cc3)cc2)c2ccccc2S1 (stereo not given) | -3% | -8% | -34 | 2% | nt | nt
CCC1OC(=O)C(C)[C@@H](O[C@H]2C[C@@](C)(OC)C(O)C(C)O2)C(C)[C@@H](O[C@@H]2OC(C)CC(N(C)C)C2O)[C@@](C)(O)CC(C)CN(C)C(C)C(O)[C@]1(C)O (stereo not given in full) | nt | 20% | nt | nt | nt | 8%
COc1ccc(Cl)cc1NC(=O)CSC1=Nc2ccccc2C2=NC(CC(=O)NCc3ccc4c(c3)OCO4)C(=O)N12 (stereo not given) | -1% | -19% | 15 | 1% | nt | nt
Cc1cccc(-n2ccnc2SCC(=O)Nc2ccccc2C(F)(F)F)c1 | 11% | -7% | -12 | -5% | nt | nt
CCCCCC(CC(=O)NO)C(=O)NC(C(=O)N1CCCC1CO)C(C)C (stereo not given) | -5% | -18% | -69* | -11% | -4%[18.4 µM] | nt
CCOC(=O)c1cnc(SSc2ncc(C(=O)OCC)c(N)n2)nc1N | 50µM* | -13% | 30 | ? | 16% | -16%
CC(C)(C)CC(=O)NC(=S)Nc1ccccc1[N+](=O)[O-] | -15% | -5% | -19 | -5% | -14% | -13%
CCc1ccc2c(c1)NC(c1ccc(F)cc1)=NC(c1ccncc1)=N2 | -3% | -26% | 6 | 3% | nt | nt
CCC(C)(C)n1nnnc1C(c1cc2cc(OC)ccc2[nH]c1=O)N1CCc2ccccc21 (stereo not given) | -16% | -28% | -7 | -3% | -19% | ?
COc1ccccc1N1CCN(C(=O)CSc2nnnn2C2CC2)CC1 | 4% | 3% | 4 | -2% | 15% | nt
COc1ccc(/C=C/N(CCc2ccc(OC)c(OC)c2)C(C)=O)cc1 | nt | nt | nt | nt | nt | -3%[12.9 µM]
Cc1ccccc1N(CC(=O)NCCSCc1ccco1)S(C)(=O)=O | 22µM* | nt | -15 | -2% | -16% | -1%
CC(=O)c1ccccc1NC(C(=O)Nc1c(C)cccc1C)C1CC1 (stereo not given) | nt | nt | 4 | nt | nt | nt
COc1cc(NS(=O)(=O)c2cc3c(cc2C)n(C)c(=O)c(=O)n3C)cc(OC)c1 | -7% | 39% | 18 | 2% | nt | nt
CCNC(=O)C1(C)CCN(Cc2cccc3ccccc23)C1 (stereo not given) | nt | nt | -6 | nt | nt | nt
CC(C)(CNc1ccc(C(F)(F)F)cc1[N+](=O)[O-])N1CCOCC1 | 3% | ? | -66* | 0% | 2% | nt
SMILES | Sm TGR block | FMDV inh | HCMV antiviral | TbPYK inhibitor | RE007 growth inh | FBPA Giardia inh
CC1(Cc2ccc(Cl)cc2)C(=O)Nc2ccc(-c3cccnc3)cc21 (stereo not given) | nt | -27% | -66* | 3% | 7% | nt
Nc1ccc(C2=Nc3cccc4cccc(c34)N2)cc1 | ? | 15% | 0 | -2% | 2% | 20%
Cc1cc(C)n(CC(=O)NNC(=O)CCCOc2ccc(Cl)cc2C)n1 | 5% | -21% | -61* | -12% | 0% | nt
O=C1/C(=C\c2cc([N+](=O)[O-])ccc2O)SC(=S)N1Cc1ccc(Cl)cc1 | -7% | ? | -77* | -3% | 40µM* | 0%
Cc1ccc(C)n1C1C(=O)N(C)c2c(F)cccc21 (stereo not given) | nt | nt | 1 | nt | nt | nt
COC(=O)C(NC(=O)c1ccccc1C)(Nc1ncc(S(=O)(=O)c2ccc([N+](=O)[O-])cc2)s1)C(F)(F)F (stereo not given) | 2% | ? | 16 | 0% | -3% | -5%
CC(=O)Nc1ccccc1OCC(=O)NC(C)c1ccccc1 (stereo not given) | -1% | 3% | 76 | 4% | -24% | 9%
CN(C)c1ccc(CNC(=O)CCCn2ccc3cc(S(=O)(=O)N4CCCC4)ccc32)cc1 | 20% | -21% | -19 | -6% | nt | nt
CC(C)NC(=O)N1CC2(CCN(C(=O)c3ccco3)CC2)C1 | nt | -4% | nt | 3% | nt | -1%
O=[N+]([O-])c1ccc(Cl)c(S(=O)(=O)Nc2ccc(-c3ccc(N4CCCC4)nn3)cc2)c1 | -6% | 37% | -64* | -17% | -5% | nt
COc1ccc(S(=O)(=O)c2c(C(=O)c3ccc(C)c(C)c3)cnc3ccc(C)cc23)cc1 | -1% | -9% | ? | 0% | nt | nt
Cc1ncc(CSc2nnnn2-c2ccccc2)c(N)n1 | 45µM* | nt | 11 | 2% | 123% | 4%
Cc1ccc(Nc2c3c(nc4nncn24)CCC3)cc1C | -20% | -27% | -88* | -7% | nt | nt
Cc1c(Cl)c(-c2n[nH]c(=S)n2-c2ccc(F)cc2)nn1C | -21% | 32% | 45 | 4µM* | 1% | 0%
CN1CCN(C(=O)CCCN2C(=O)/C(=C/c3ccccc3)SC2=S)CC1 | -7% | -13% | -94* | -9% | 2% | 1%
CC1(Cc2cccc(F)c2)C(=O)Nc2ccc(-c3cccnc3)cc21 (stereo not given) | nt | -9% | -74* | -6% | -14% | nt
C=CCNC(=O)CN1CCC(n2c(C)nc3cc(C(F)(F)F)ccc32)CC1 | -8% | -4% | 0 | -3% | 2% | 0%
CCCCCCn1c(SCCCC)nc2c1c(=O)[nH]c(=O)n2C | -13% | 0% | 85 | 9% | 5% | -1%
CCn1nnnc1NC(=O)c1cc(Cl)c(OC)c(Cl)c1 | nt | -14% | -63* | -4% | 5% | 0%
CCCOc1ccc(C2CC(=O)Nc3c2c(=O)n(C)c(=O)n3C)cc1OC (stereo not given) | 7% | -12% | 27 | -1% | nt | nt
Cc1c(C(=O)Nc2ccccc2F)sc2ncnc(N(C)C3CCCCC3)c12 | -1% | -16% | -9 | -3% | nt | nt
CCN1CCN(Cc2ccc(NC(=O)c3cc(NC(=O)C(=O)c4c[nH]c5ccccc45)cc(OC)c3)cc2C(F)(F)F)CC1 | -19% | ? | -101* | -7% | 5% | 0%
